Among all 190,000 compounds or so, about 570 (0.3%) were called active.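 The calls were made as follows: active = z-score above 3 at 5 µM with at least 500 cells counted in the well; inconclusive = wells under 500 cells, flagged as cytotoxic or low count; inactive = the rest.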 The full list was thinned out, with actives kept by preference.
experiment: insulin promoter activators in MIN6 cells, imaging, high-content screening, mouse beta cells (AID 1625); details: MIN6 insulin promoter-GFP reporter, at 5 µM; cell count: measured here: cytotoxicity, nuclei count; z-score: stronger effect = higher value;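 as to cell count: total cells summed across four imaged fields per well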

SMILES | cell count | z-score
Cc1ccc(C(=O)N/C(=C/c2cccs2)C(=O)N2CCCCC2)cc1 | 1270 cells | 0.22 (inactive)
CN1CCN(CCNC(=O)Nc2ccc([N+](=O)[O-])cc2)CC1 | 1230 cells | 0.23 (inactive)
O=[N+]([O-])c1ccccc1NCc1ccccc1Cl | 1120 cells | 0.76 (inactive)
CC(C)CCN1CCN(C/C=C/c2ccco2)CC1CCO (stereo unspecified) | 1410 cells | 1.56 (inactive)
O=C(CN1C(=O)CC(c2ccccc2)S(=O)(=O)c2ccccc21)NC1CCCC1 (stereo unspecified) | 1220 cells | -1.1 (inactive)
O=C(COC(=O)C1CCCCC1)Nc1ccc([N+](=O)[O-])cc1 | 1220 cells | -0.06 (inactive)
CCN(CC(=O)Nc1cccc(S(N)(=O)=O)c1)Cc1nc2ccccc2c(=O)[nH]1 | 1090 cells | 0.21 (inactive)
Cc1ccc(CNC(=O)CC2Sc3ccccc3NC2=O)cc1 (stereo unspecified) | 1420 cells | -0.57 (inactive)
COc1cc(SC)ccc1C(=O)Nc1cc(C)ccn1 | 1210 cells | 0 (inactive)
COC(=O)c1scc(S(=O)(=O)C(C)(C)C)c1-n1cccc1 | 1430 cells | 0.89 (inactive)
c1ccc2[nH]c(NCCN3CCOCC3)nc2c1 | 1180 cells | 0.66 (inactive)
Cc1oc(-c2ccccc2F)nc1CS(=O)(=O)CC(=O)NCCCN(C)C1CCCCC1 | 1560 cells | 0.14 (inactive)
CCc1ccc(NC(=O)N[C@H](C(=O)O)C(C)CC)cc1 (stereo partly specified) | 978 cells | 0.03 (inactive)
O=C(Cc1ccccc1)N1N=C(c2ccncc2)CC1(O)C(F)(F)F (stereo unspecified) | 1110 cells | -0.48 (inactive)
O=C(CSc1nnc(-c2ccc(NS(=O)(=O)c3ccccc3)cc2)o1)NCC1CCCO1 (stereo unspecified) | 1210 cells | 0.05 (inactive)
COc1ccc(NS(=O)(=O)c2ccc(Oc3c(C#N)cccc3C#N)cc2)cc1 | 558 cells | -2.43 (inactive)
Cc1[nH]n(-c2ccc([N+](=O)[O-])cc2)c(=O)c1C=NCCN1CCN(C(=O)c2ccccc2F)CC1 | 1450 cells | 4.48 (active)
COc1ccc(-c2nc(CCNC(=O)c3ccc(Br)o3)cs2)cc1 | 1790 cells | -0.21 (inactive)
CCOc1c(Nc2cccc(Cl)c2)c(=O)c1=O | 1030 cells | 0.15 (inactive)
CC(C)N1CCC(NC(=O)Nc2ccccc2)CC1 | 1410 cells | -0.24 (inactive)
Cc1ccc(NC(=S)N2CCCC(c3ccccc3)=N2)cc1 | 1540 cells | -0.41 (inactive)

SMILES | cell count | z-score
CC1Cc2ccccc2N1S(=O)(=O)c1ccc(Cl)nc1 (stereo unspecified) | 1130 cells | 0.1 (inactive)
COc1cc(/C=N/Nc2nc3ccccc3s2)ccc1O | 924 cells | -0.19 (inactive)
O=C(CCCN1C(=O)/C(=C/c2ccccc2)SC1=S)Nc1ccc(O)cc1 | 1550 cells | -0.31 (inactive)
Cc1cc(C)nc(N2CCC(C(=O)Nc3ccc4c(c3)OCCO4)CC2)n1 | 1130 cells | 3.37 (active)
CCc1ccc(S(=O)(=O)Nc2ccc(C)c(NS(C)(=O)=O)c2)cc1 | 1030 cells | 0.6 (inactive)
O=C(NNC(=S)NC(=O)c1cn(-c2ccccc2)nc1-c1ccccc1)c1ccncc1 | 1140 cells | -0.61 (inactive)
COc1ccc(OC)c(-c2c(=O)n(OCc3ccccc3Br)c3ccccc3[n+]2[O-])c1 | 1330 cells | -0.44 (inactive)
Cc1cc(/C=N/Nc2ccc([N+](=O)[O-])cn2)c(C)n1-c1cccc(C(=O)O)c1 | 1080 cells | -0.44 (inactive)
CCc1cccc(CC)c1NC(=S)Nc1ccc2cn[nH]c2c1 | 1180 cells | -0.06 (inactive)
CCN(CC)CCNCC(=O)Nc1ccc(Oc2ccccc2)cc1 | 919 cells | -0.39 (inactive)
O=C(NCc1ccc(F)cc1)C1CCC(CNc2c(N3CCOCC3)c(=O)c2=O)CC1 (stereo unspecified) | 1000 cells | -0.88 (inactive)
O=C1CCCC(O)=C1C=NCCc1ccccc1 | 1000 cells | 3.02 (active)
O=c1c2cc(-c3ccccc3)sc2nc2n1N=C(c1cccs1)CS2 | 940 cells | 0.28 (inactive)
Cc1cc(/C=N/n2cnnc2)c(C)n1-c1cccc(C(=O)O)c1 | 1240 cells | 4.18 (active)
CC(=O)N1N=C(c2ccncc2)OC1(Cc1ccccc1)Cc1ccccc1 | 1090 cells | 0.04 (inactive)
CCCCNC(=O)c1onc(CSc2cccc(OC)c2)c1C(=O)O | 1420 cells | -0.14 (inactive)
O=C(CNC(=O)c1ccccc1)NCC(=O)OCC(=O)c1ccccc1 | 1240 cells | -0.32 (inactive)
O=C(NN1C(=O)C2C(C1=O)C1C=CC2C12CC2)c1ccccc1Cl (stereo unspecified) | 1130 cells | -0.03 (inactive)
CCOc1ccc(OCC)c(-c2c(=O)n(OCc3ccc(Cl)cc3)c3ccccc3[n+]2[O-])c1 | 1410 cells | 3.34 (active)
CCOc1ccc(NC(=S)N2CCC(N(C)CC3CCCO3)CC2)cc1 (stereo unspecified) | 1410 cells | 3.59 (active)
CCCS(=O)(=O)C(=C1Nc2ccccc2N1)S(=O)(=O)CCC | 1240 cells | 0.09 (inactive)

SMILES | cell count | z-score
CCOC(=O)CN(C(=O)COc1nc(-c2ccccc2)cc(C)c1C#N)c1ccc(F)cc1 | 1080 cells | -0.04 (inactive)
COCc1cc(=O)oc2cc(NS(=O)(=O)c3ccc(C)cc3)ccc12 | 1024 cells | 0.12 (inactive)
CCCn1nc2cc(C(=O)NCc3ccccc3)ccc2c1OCC | 1430 cells | 4.73 (active)
CC(C)OCCCNC(=O)C1CC(=O)N(C2CCCCCCC2)C1 (stereo unspecified) | 1560 cells | -0.3 (inactive)
Cc1ccc(C(=O)NC(=S)NCc2cccnc2)cc1 | 1660 cells | 1.63 (inactive)
O=C(CCN1C(=O)/C(=C/c2cccs2)SC1=S)NNC(=O)c1cccc(O)c1 | 1100 cells | 3.43 (active)
Cc1nc(COc2cccc(Cl)c2)sc1C(=O)/C=C/N(C)C | 1040 cells | 0.55 (inactive)
COc1ccc(F)cc1S(=O)(=O)N1CCCCC1 | 1090 cells | 0.19 (inactive)
CCOC(=O)C1=C(N)N2C(=O)C(C)SC2=C(C(=O)OCC)C1c1cc(OC)c(OC)c(OC)c1 (stereo unspecified) | 1120 cells | -0.67 (inactive)
CCc1cc(C(=O)OC)c(NC(=O)CC2Sc3ccc(C(F)(F)F)cc3NC2=O)s1 (stereo unspecified) | 1330 cells | 3.33 (active)
CCOc1c2ccc(C(=O)NCc3ccc4c(c3)OCO4)cc2nn1C | 1870 cells | 0.4 (inactive)
COc1cccc(NCCC(=O)c2cccc([N+](=O)[O-])c2)c1 | 1430 cells | -0.59 (inactive)
Cc1nn(-c2ccccc2)c(C)c1NC(=O)CCl | 1030 cells | 3.88 (active)
COc1ccccc1CNC(=O)CCn1c(=O)sc2ccccc21 | 1300 cells | -0.13 (inactive)
CCCCOc1ccc(CON(C(C)=O)C(C)=O)cc1Cl | 1140 cells | -0.26 (inactive)
O=C(O)C#Cc1cccc2ccccc12 | 952 cells | -0.45 (inactive)
Cc1ccc(NNC(=O)C2CCC2)cc1C | 1450 cells | -0.26 (inactive)
COC(=O)c1cc(C)sc1NC(=O)CC1Nc2ccccc2NC1=O (stereo unspecified) | 1110 cells | 2.17 (inactive)
Cc1ccc(-c2nnn(CC(=O)N(CCO)C(C(=O)NC(C)(C)C)c3ccncc3)n2)cc1 (stereo unspecified) | 1330 cells | -0.54 (inactive)
COc1cc2c(C(=O)N3CCN(C)CC3)c(CSc3ccccc3)n(C)c2cc1Br | 1290 cells | -0.8 (inactive)
COc1ccc(-n2c(SCC(=O)OC(C)C)nnc2-c2ccccn2)cc1 | 1260 cells | 0.29 (inactive)
